{
  "source": "PubChem BioAssay (NCATS)",
  "note": "Records with an inconclusive call do not appear. Where a call stands in place of a potency, no number is given. Active and inactive are the calls of the source. Calls follow the shape of the full dose curve. Numbered stars: 1 amine (or outer) side, 2 acyl side, 3 side chain; on linkers, the order of the positions; unused ones are H or OH. Bridge positions count the residues as written; N and C are the ends. Square brackets hold non-standard residues; d marks the D form. Peptide text beside a SMILES is read from it. * marks the point of attachment. ξ: configuration not given here. pTerphenylCO(4''-OnC5H11) = CCCCCOc1ccc(-c2ccc(-c3ccc(C(=O)*)cc3)cc2)cc1; ξOrn(4,5-diOH) = O=C(C(CC(O)C(O)N[*:3])N[*:1])[*:2]; ξhTyr(βξ-OH,γξ-OH) = NC(C(=O)O)C(O)C(O)c1ccc(O)cc1; ξPro(3ξ-OH,4ξ-Me) = CC1CNC(C(=O)O)C1O; Hyp = O=C(O)[CH]1C[CH](O)CN1",
  "data": [
    {"test": "Primary qHTS for inhibitors of MERS-S pseudo-typed particle cell entry (AID 1479149); also: nearly all actives have a fitted effect of over 60% in size; also: potency is read from the fitted curve at half-maximal effect", "settings": "MERS-S pseudotyped particle entry, luciferase; series mostly up to 57.1 µM", "values": [
      {"smiles": "COc1cc(CNC(=O)CCCC/C=C/C(C)C)ccc1O", "Potency": "inactive"},
      {"smiles": "C[C@H]1O[C@@H](O[C@H]2[C@@H](O)C[C@H](O[C@H]3[C@@H](O)C[C@H](O[C@H]4CC[C@@]5(C)[C@H](CC[C@@H]6[C@@H]5C[C@@H](O)[C@]5(C)[C@@H](C7=CC(=O)OC7)CC[C@]65O)C4)O[C@@H]3C)O[C@@H]2C)C[C@H](O)[C@@H]1O", "Potency": "inactive"},
      {"smiles": "C=CC(=O)N1CCCC(n2nc(-c3ccc(Oc4ccccc4)cc3)c3c(N)ncnc32)C1", "note": "(stereo not given)", "Potency": "inactive"},
      {"smiles": "CCCCCOc1ccc(-c2ccc(-c3ccc(C(=O)NC4CC(O)C(O)NC(=O)C5C(O)C(C)CN5C(=O)C(C(C)O)NC(=O)C(C(O)C(O)c5ccc(O)cc5)NC(=O)C5CC(O)CN5C(=O)C(C(C)O)NC4=O)cc3)cc2)cc1", "note": "(stereo not drawn) ({pTerphenylCO(4''-OnC5H11)}-[ξOrn(4,5-diOH)]T[Hyp][ξhTyr(βξ-OH,γξ-OH)]T[ξPro(3ξ-OH,4ξ-Me)]; lactam 1-C; configuration not given here)", "Potency": "11.2 µM (active)"},
      {"smiles": "C[C@@H](c1nc(-c2ccc(C#N)cc2)cs1)[C@](O)(Cn1cncn1)c1cc(F)ccc1F", "Potency": "10 µM (active)"},
      {"smiles": "CCCCC(=O)N(Cc1ccc(-c2ccccc2-c2nn[nH]n2)cc1)[C@H](C(=O)O)C(C)C", "Potency": "inactive"},
      {"smiles": "CO[C@H]1C[C@H](O[C@@H]2[C@H](C)O[C@H](O[C@@H]3/C(C)=C/C[C@@H]4C[C@@H](C[C@]5(C=C[C@H](C)[C@@H](C6CCCCC6)O5)O4)OC(=O)[C@@H]4C=C(C)C(O)[C@H]5OC/C(=C\\C=C\\[C@@H]3C)[C@]54O)C[C@@H]2OC)O[C@@H](C)[C@@H]1O", "note": "(stereo not given in full)", "Potency": "inactive"},
      {"smiles": "COc1cc([C@@H]2c3cc4c(cc3C(O[C@@H]3O[C@@H]5CO[C@@H](c6cccs6)OC5[C@H](O)[C@H]3O)C3COC(=O)[C@@H]32)OCO4)cc(OC)c1O", "note": "(stereo not given in full)", "Potency": "inactive"},
      {"smiles": "C/C(O)=C(\\C#N)C(=O)Nc1ccc(C(F)(F)F)cc1", "Potency": "inactive"},
      {"smiles": "C[C@]12C=CC(=O)C=C1CC[C@@H]1[C@@H]2[C@@H](O)C[C@@]2(C)[C@H]1CC[C@]2(O)C(=O)COP(=O)(O)O", "activity change, negative = inhibition": "-22% [at 11.4 µM] (inactive)"},
      {"smiles": "O=C(O)c1cc(O)c2c(c1)[C@H]([C@H]1c3cc(C(=O)O)cc(O)c3C(=O)c3c(O[C@@H]4O[C@H](CO)[C@@H](O)[C@H](O)[C@H]4O)cccc31)c1cccc(O[C@@H]3O[C@H](CO)[C@@H](O)[C@H](O)[C@H]3O)c1C2=O", "Potency": "inactive"},
      {"smiles": "C[C@@]12CCCCC[C@@H](Cc3ccc(O)cc31)[C@H]2N", "Potency": "inactive"},
      {"smiles": "OCCOc1ccc(/C(=C(/CCCl)c2ccccc2)c2ccccc2)cc1", "Potency": "inactive"},
      {"smiles": "CCCOc1ccc2nc(NC(=O)OC)sc2c1", "Potency": "inactive"},
      {"smiles": "NCCCC[C@H](NC(=O)[C@@H]1CCCN1C(=O)[C@@H]1CSSC[C@H](NC(=O)CNC(=O)CNC(=O)CN)C(=O)N[C@@H](Cc2ccc(O)cc2)C(=O)N[C@@H](Cc2ccccc2)C(=O)N[C@@H](CCC(N)=O)C(=O)N[C@@H](CC(N)=O)C(=O)N1)C(=O)NCC(N)=O", "note": "(H-GGGCYFQNCPKG-NH2; disulfide 4-9)", "Potency": "inactive"},
      {"smiles": "NCCS[As](SCCN)c1ccc(Nc2nc(N)nc(N)n2)cc1", "Potency": "inactive"},
      {"smiles": "CC(C)C[C@H](NC(=O)CNC(=O)c1cc(Cl)ccc1Cl)B1OC(=O)C(CC(=O)O)(CC(=O)O)O1", "Potency": "1.26 µM (active)"},
      {"smiles": "N=C(N)c1ccc(/C=C/c2ccc(C(=N)N)cc2O)cc1", "Potency": "inactive"},
      {"smiles": "Cc1cc(-c2ccc(N=Nc3ccc4c(S(=O)(=O)O)cc(S(=O)(=O)O)c(N)c4c3O)c(C)c2)ccc1N=Nc1ccc2c(S(=O)(=O)O)cc(S(=O)(=O)O)c(N)c2c1O", "Potency": "inactive"},
      {"smiles": "CC(=O)OC1CC(OC2C(O)CC(OC3C(O)CC(OC4CCC5(C)C(CCC6C5CCC5(C)C(C7=CC(=O)OC7)CCC65O)C4)OC3C)OC2C)OC(C)C1O", "note": "(stereo not given)", "Potency": "inactive"},
      {"smiles": "CN(C)C(=O)c1cc2cnc(Nc3ccc(N4CCNCC4)cn3)nc2n1C1CCCC1", "Potency": "inactive"},
      {"smiles": "COc1cc2c(cc1O)CCN[C@]21CS[C@@H]2c3c(OC(C)=O)c(C)c4c(c3[C@H](COC1=O)N1[C@@H]2[C@H]2c3c(cc(C)c(OC)c3O)C[C@@H]([C@@H]1O)N2C)OCO4", "activity change, negative = inhibition": "-71.9% [at 11.4 µM] (inactive)"},
      {"smiles": "Nc1nc(NC2CC2)c2ncn([C@H]3C=C[C@@H](CO)C3)c2n1", "Potency": "inactive"},
      {"smiles": "CC(=O)O[C@H]1C[C@@H]2CC[C@@H]3[C@H](CC[C@@]4(C)[C@H]3C[C@H](N3CC[N+](C)(C)CC3)[C@@H]4OC(C)=O)[C@@]2(C)C[C@@H]1N1CC[N+](C)(C)CC1", "Potency": "inactive"},
      {"smiles": "CNC(C)C(O)c1ccccc1", "note": "(stereo not given)", "Potency": "inactive"}
    ]}
  ]
}
